The panel holds about 83,000 compounds, 20% with a hit somewhere; the sample as a whole holds those more often.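 Interpretation: 100, growth as untreated; towards 0, rising growth inhibition; 0, no net growth; 0 to -100, cell death. Compounds scoring below 10 were considered active.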 A number with no mark means an inactive call. The source made the active and inactive calls.
System: HL-60(TB) leukemia
Test: NCI-60 one-dose screen, 48 h (100 = growth as untreated, 0 = no growth, -100 = all killed)
Settings: 10 µM unless noted

| SMILES | growth |
| --- | --- |
| CC1CCN(CCCCCOc2ccc3oc4ccc(Cl)cc4c(=O)c3c2)CC1 | 39.6% |
| COc1cc(C(=O)/C=C/c2ccc3nc(-c4cc(F)cc(F)c4)sc3c2)cc(OC)c1OC | 60.1% |
| CN(C)C(=S)N(C)C | 86.6% |
| O=C(c1ccccc1)N(C(=S)NCCc1ccc(Cl)cc1)c1ccc(Cl)cc1 | 23% |
| Cc1ccc(-c2c3c(N)c4c(nc3nc3c2c(C)nn3-c2ccccc2)CCCC4)cc1 | 98.5% |
| CC(NC(=O)C(C)Oc1ccc(Cl)cc1Cl)C(=O)O (stereo unspecified) | 105% |
| CC1=C(C(=O)/C=C/c2ccc(N(C)C)cc2)C(c2ccccc2)NC(=S)N1 (stereo unspecified) | 99.4% |
| COc1ccc(-c2nc(-c3nc4cc(Cl)c(F)cc4[nH]3)c3ccccn23)cc1 | 46.4% |
| Cn1ccnc1C(=O)/C=C/c1ccc(CC(=O)Nc2ccc(Br)cc2)cc1 | 0.748% (active) |
| COc1cc(NC(C)CCCN)c2ncccc2c1Oc1ccc(Cl)cc1 (stereo unspecified) | 94.8% |
| Cc1cc(C)c(N)c(S(=O)(=O)O)c1 | 106% |
| CCOC(=O)C1=C(C(=O)c2ccc(Br)cc2)C(c2ccc(Br)cc2)NC(=S)N1 (stereo unspecified) | 117% |
| CCOC(=O)CCC(NC(=O)c1ccc(N)cc1)C(=O)OCC (stereo unspecified) | 102% |
| CCCCCCNC(=O)Oc1ccc(/C(=C(/C)Cc2ccc(OC)cc2)c2ccc(OCCN3CCCCC3)cc2)cc1 | 57.9% |
| Clc1ccc(N/N=C(\c2ccccc2)c2ccccn2)nc1 | -28.3% (active) |
| C=C(CNCCc1ccc(O)cc1)[C@@H]1CC[C@]2(CO)CC[C@]3(C)[C@H](CC[C@@H]4[C@@]5(C)CCC(NCCc6ccc(O)cc6)C(C)(C)[C@@H]5CC[C@]43C)[C@@H]12 (stereo partly specified) | -65.2% (active) |

— PubChem BioAssay (NCI)
